The panel holds about 79,000 compounds, 15% with a hit somewhere; the sample as a whole holds those more often. Activity calls are given as the source filed them. Cut-off read from the data, not from the text of the source: active = growth inhibition above about 70%; inactive = the rest.
What was measured:
[1] = NCI Yeast Anticancer Drug Screen. Data for the rad50 strain (AID 155);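 note: 0% = growth of vehicle-only cultures of the same strain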; conditions: S. cerevisiae rad50 strain growth inhibition, hits give high values
Outline: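 Compounds were tested on a yeast strain with an engineered DNA damage repair alteration; the reported value is growth inhibition normalised to vehicle treatment.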

[2] = NCI Yeast Anticancer Drug Screen. Data for the mec2-1 strain (AID 157); conditions: S. cerevisiae mec2-1 strain, hits give high values
Outline: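 Strain: mec2-1 (DNA repair/cell cycle alteration). Compound exposure, then growth measured; inhibition expressed relative to vehicle.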

[3] = NCI Yeast Anticancer Drug Screen. Data for the sgs1 mgt1 strain (AID 161);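 note: 0% = growth of cultures given vehicle only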; conditions: S. cerevisiae sgs1 mgt1 strain, hits give high values
Outline: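 Read-out: growth inhibition vs vehicle controls. Cells: mutant yeast strain deficient in DNA damage repair.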

[4] = NCI Yeast Anticancer Drug Screen. Data for the cln2 rad14 strain (AID 165);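 note: 0% = growth equal to vehicle treated cultures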; conditions: S. cerevisiae cln2 rad14 strain, hits give high values
Outline: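 Compounds are applied to the cln2 rad14 yeast strain, and growth is then compared with that of vehicle-treated cultures to give inhibition.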

[5] = NCI Yeast Anticancer Drug Screen. Data for the bub3 strain (AID 167); conditions: S. cerevisiae bub3 mutant strain, hits give high values
Outline: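 Growth of a checkpoint-deficient yeast mutant is measured after compound exposure. Values represent inhibition relative to vehicle.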

[6] = NCI Yeast Anticancer Drug Screen. Data for the mlh1 rad18 strain (AID 175); conditions: S. cerevisiae mlh1 rad18 strain growth inhibition, hits give high values
Outline: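 Read-out is yeast growth inhibition, calculated against vehicle-only controls. The compound was applied to a strain engineered with DNA damage repair alterations.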

[7] = at 5.0 µM (retest, dose inferred, filed as 0.5)
[8] = at 50.0 µM (retest, dose inferred, filed as 5.0)

Measured: growth inhibition

CCCCCC/C=C\C=O
inactive: [1]; [7] -1% | [1]; [8] 4% | [1]; at 50.0 µM 67.7% | [2]; [7] -6% | [2]; [8] 13% | [2]; at 50.0 µM 37.1% | [3]; [7] 3% | [3]; [8] 17% | [3]; at 50.0 µM 64% | [4]; [7] -6% | [4]; [8] 12% | [4]; at 50.0 µM 52% | [5]; [7] -2% | [5]; [8] 6% | [6]; [7] 0% | [6]; [8] 5% | [6]; at 50.0 µM 51.4%
active: [5]; at 50.0 µM 79.5%

C=C1C(=O)OC2CC(C)C3C=CC(=O)C3CC12 (stereo not given)
active: [1]; at 50.0 µM 88.7% | [2]; at 50.0 µM 91.6% | [3]; at 50.0 µM 91.3% | [4]; at 50.0 µM 89.3% | [5]; [8] 72% | [5]; at 50.0 µM 88.2% | [6]; at 50.0 µM 90.6%
inactive: [1]; [7] 17% | [1]; [8] 55% | [2]; [7] 12% | [2]; [8] 50% | [3]; [7] 15% | [3]; [8] 57% | [4]; [7] 24% | [4]; [8] 40% | [5]; [7] 22% | [6]; [7] 16% | [6]; [8] 34%

CN(C)C(=S)SSSSC(=S)N(C)C
active: [1]; [7] 96% | [1]; [8] 99% | [1]; at 50.0 µM 96.9% | [2]; [7] 98% | [2]; [8] 99% | [2]; at 50.0 µM 96.7% | [3]; [7] 98% | [3]; [8] 99% | [3]; at 50.0 µM 98.3% | [4]; [8] 99% | [4]; at 50.0 µM 93.3% | [5]; [7] 96% | [5]; [8] 99% | [5]; at 50.0 µM 96.8% | [6]; [7] 97% | [6]; [8] 99% | [6]; at 50.0 µM 97%
inactive: [4]; [7] 65%

Cc1ccc(NC(=O)CC2SC(=Nc3ccc(Cl)cc3)NC2=O)cc1C (stereo not given)
inactive: [1]; [8] -11% | [2]; [7] 57% | [2]; [8] 5% | [3]; [7] 65% | [3]; [8] 0% | [4]; [7] 41% | [4]; [8] 18% | [5]; [8] 11% | [6]; [7] 31% | [6]; [8] 12%
active: [1]; [7] 79% | [1]; at 50.0 µM 99.2% | [2]; at 50.0 µM 99.5% | [3]; at 50.0 µM 99.3% | [4]; at 50.0 µM 98.3% | [5]; [7] 89% | [5]; at 50.0 µM 99.1% | [6]; at 50.0 µM 99.2%

COc1ccc(C2Oc3ccc(Cl)cc3C=C2[N+](=O)[O-])cc1 (stereo not given)
active: [1]; [7] 99% | [1]; [8] 93% | [1]; at 50.0 µM 80.4% | [2]; [7] 99% | [2]; [8] 95% | [2]; at 50.0 µM 87.1% | [3]; [7] 99% | [3]; [8] 95% | [3]; at 50.0 µM 82.5% | [4]; [7] 99% | [4]; [8] 93% | [4]; at 50.0 µM 83.2% | [5]; [7] 99% | [5]; [8] 94% | [5]; at 50.0 µM 84.4% | [6]; [7] 99% | [6]; [8] 95% | [6]; at 50.0 µM 79%

CCN(CC)Cc1cc(Nc2c3ccccc3nc3c2[nH]c2ccccc23)ccc1O
active: [1]; at 50.0 µM 82.5%
inactive: [1]; [7] -6% | [1]; [8] 18% | [2]; [7] 3% | [2]; [8] 5% | [2]; at 50.0 µM 8.85% | [3]; [7] -8% | [3]; [8] -19% | [3]; at 50.0 µM 2.65% | [4]; [7] 44% | [4]; [8] 44% | [4]; at 50.0 µM -3% | [5]; [7] 9% | [5]; [8] 3% | [5]; at 50.0 µM -4.65% | [6]; [7] -1% | [6]; [8] -9% | [6]; at 50.0 µM 33.5%

CS(=O)(=O)OCCN(CCOS(C)(=O)=O)c1ccc(C=Nc2ccc3oc(=O)ccc3c2)cc1
active: [1]; [8] 97% | [2]; [8] 95% | [2]; at 50.0 µM 77.1% | [3]; [8] 86% | [4]; [8] 77% | [6]; [7] 72% | [6]; [8] 97% | [6]; at 50.0 µM 88.7%
inactive: [1]; [7] 32% | [1]; at 50.0 µM 52.1% | [2]; [7] 35% | [3]; [7] 22% | [3]; at 50.0 µM 65.2% | [4]; [7] 13% | [4]; at 50.0 µM 22.4% | [5]; [7] -4% | [5]; [8] 14% | [5]; at 50.0 µM 40.1%

O=C1c2ccccc2C(=O)c2cc(N3C(=O)C=CC3=O)ccc21
active: [1]; [8] 83% | [1]; at 50.0 µM 90.7% | [2]; [8] 89% | [2]; at 50.0 µM 92% | [3]; [7] 96% | [3]; [8] 98% | [3]; at 50.0 µM 91.5% | [4]; [8] 99% | [4]; at 50.0 µM 91.7% | [5]; [7] 97% | [5]; [8] 97% | [5]; at 50.0 µM 87.8% | [6]; [8] 80% | [6]; at 50.0 µM 91.5%
inactive: [1]; [7] 54% | [2]; [7] 50% | [4]; [7] 53% | [6]; [7] 47%

O=C1C(=O)c2ccccc2C(O)=C1Sc1ccccc1
active: [1]; [8] 92% | [1]; at 50.0 µM 95.2% | [2]; [8] 89% | [2]; at 50.0 µM 92.4% | [3]; [8] 95% | [3]; at 50.0 µM 95% | [4]; [8] 88% | [4]; at 50.0 µM 79.3% | [5]; [8] 94% | [5]; at 50.0 µM 93.7% | [6]; [8] 93% | [6]; at 50.0 µM 95.5%
inactive: [1]; [7] 23% | [2]; [7] 20% | [3]; [7] 44% | [4]; [7] 41% | [5]; [7] 15% | [6]; [7] 34%

CCC(=O)C(C(=O)CC)c1c(OC(=O)c2ccccc2)ccc(O)c1C(=O)OC
active: [3]; [8] 71% | [3]; at 50.0 µM 71.4%
inactive: [1]; [7] -4% | [1]; [8] 30% | [1]; at 50.0 µM 30.9% | [2]; [7] -1% | [2]; [8] 16% | [2]; at 50.0 µM 47.9% | [3]; [7] 4% | [4]; [7] -5% | [4]; [8] -5% | [4]; at 50.0 µM -7.45% | [5]; [7] -2% | [5]; [8] -2% | [5]; at 50.0 µM 42.8% | [6]; [7] -3% | [6]; [8] 30% | [6]; at 50.0 µM 67%
